This is one part of the list. Calls of active or inactive are those of the source.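 The calls were made as follows: active = average inhibition over replicates above about 50%, so the earlier screening hit is confirmed (limit read from the data); inactive = the rest, counted as false positives.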

The target of this experiment is Ubiquitin carboxyl-terminal hydrolase isozyme L5 (Homo sapiens) (UniProt Q9Y5K5). Put plainly: retest of human UCH37 deubiquitinase inhibitors, confirmation, biochemical, Ub-AMC cleavage rate, fluorescence (AID 624100).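 Also: based on cleavage rate fitted by regression over a 30 min kinetic read; 0% = proteasome plus Ub-AMC and 100% = Ub-AMC without proteasome.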 As to conditions: Proteasome-bound UCH37, Ub-AMC cleavage fluorescence; at 20 µM; stronger effect = higher value.
Chain of Ubiquitin carboxyl-terminal hydrolase isozyme L5 (Homo sapiens) (Q9Y5K5 whole entry, looked up): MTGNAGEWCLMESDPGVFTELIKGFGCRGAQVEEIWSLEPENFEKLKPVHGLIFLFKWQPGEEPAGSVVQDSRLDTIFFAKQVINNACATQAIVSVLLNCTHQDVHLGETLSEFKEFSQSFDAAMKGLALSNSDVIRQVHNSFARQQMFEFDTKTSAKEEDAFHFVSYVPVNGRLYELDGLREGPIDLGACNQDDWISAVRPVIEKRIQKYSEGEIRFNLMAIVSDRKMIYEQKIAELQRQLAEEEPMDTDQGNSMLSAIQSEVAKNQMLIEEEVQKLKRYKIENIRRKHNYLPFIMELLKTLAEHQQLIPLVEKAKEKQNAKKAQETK
With `CCN(CC)CCCC(C)n1c2nc(=O)[nH]c(=O)c-2nc2cc(Cl)ccc21` (stereo not given), the inhibition is 85.1% (active).
The figure for `CC(C)CC[n+]1ccn(C2=C([O-])c3ccccc3C(=O)/C2=N\S(=O)(=O)c2ccccc2)c1` is 29.9% (inactive).
The result for `COc1ccc(S(=O)(=O)/N=C2\C=C(NS(=O)(=O)c3ccccc3)C(=O)c3ccccc32)cc1` reads 83.7% (active).
The result for `O=C1C(Cl)=C(Oc2ccccc2)C(=O)c2ccccc21` reads 95.2% (active); that for `COc1ccc(Cn2nnc3c(=O)[nH]c(C4CCN(C(=O)c5ccccc5Cl)CC4)nc32)cc1`, 17.8% (inactive); that for `O=C(/C=C/c1ccccc1)c1ccoc1`, 8.47% (inactive).
As for `O=C1Nc2ccc([N+](=O)[O-])cc2C1=Nc1cccc(CO)c1`, the inhibition was -1.27% (inactive).
`CCCCCCCCn1c2c(c(=N)c3c1CCC3)CCCC2`: the inhibition was 42.2% (inactive).
For `O=C(O)C(c1ccccc1)N1C(=O)/C(=C\c2ccc(-c3cccc(Cl)c3)o2)SC1=S` (stereo not given), the inhibition was 67.4% (active).
The result for `CCOC(=O)c1c(C)[nH]c2c1-c1ccccc1C(=O)C2=O` reads 90.1% (active); that for `O=c1ccc2c(-c3ccccc3S(=O)(=O)O)c3ccc(O)c(O)c3oc-2c1O`, 36.2% (inactive).
With `N#C/C(=C/c1ccc(N2CCOCC2)o1)C(=O)N1CCOCC1`, the inhibition is 29.8% (inactive).
As for `CC(=O)N1C(=O)/C(=C2\SC(=S)N(NC(=O)c3ccc(O)cc3)C2=O)c2ccccc21`, the inhibition was 63.5% (active).
For the molecule `O=C(OCC(=O)N1CCN(c2ccccc2)CC1)c1ccc([N+](=O)[O-])s1`, the inhibition was 22.8% (inactive).
The result for `CC(OC(=O)c1c(F)cccc1F)C(=O)NCCC1=CCCCC1` (stereo not given) reads 32.7% (inactive).

The values above are taken from PubChem BioAssay AID624100 (ICCB-Longwood Screening Facility, Harvard Medical School, 2012).
